Source: PubChem
BAZ2B block = inhibitors of human BAZ2B bromodomain; AlphaScreen BAZ2B-H3K14Ac peptide displacement; Q9UIF8; 4.4% of 360,000 active; AID 504333; Potency, µM (series often up to 114 µM), inactives show top-dose activity change, negative = inhibition, usual class: inhibitors; further: on the % scale 0 is the no-effect control and ±100 the full control effect; nearly all actives have a fitted effect of over 60% in size
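Compounds, titrated to a top concentration of 110 uM, were incubated 30 min at room temperature with preformed BAZ2B/acetyl-K14 H3 peptide complex (50 nM each). Proximity signal was measured by AlphaScreen after 20 min with beads.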
HP1b binding inh = blocks HP1-beta chromodomain binding to methylated histone tails; AID 540317; AlphaScreen HP1-beta / biotin-H3K9me3 peptide binding; 0.56% of 390,000 active; Potency, µM (doses to about 114 µM), without a hit: top-dose activity change, negative = inhibition, actives largely listed as inhibitors; P83916; further: nearly all actives have a fitted effect of over 70% in size
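Compound inhibition of the preformed complex between 50 nM HP1-beta and 50 nM biotinylated H3K9me3 peptide was read by AlphaScreen. Buffer was PBS pH 7.4 with 0.01% Tween-20. Incubations ran 30 min at room temperature, with 10 ug/mL donor/acceptor beads.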
G9a inh = G9a (human) methyltransferase inhibition; Potency, µM (series often up to 102 µM), for inactives: top-dose activity, negative = inhibition, usual class: inhibitors; AID 504332; G9a H3K9 monomethylation, AlphaScreen, 2 h; 8.8% of 350,000 active; further: on the % scale 0 is the no-effect control and ±100 the full control effect; nearly all actives have a fitted effect of over 75% in size
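Step 1: enzyme (final 20 nM) with compound, 15 min RT. Step 2: substrate peptide 500 nM and SAM 20 uM, 2 h RT. Step 3: anti-H3K9me1 antibody and AlphaScreen beads, 10 min, then plate read.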
ALOX12 inh = inhibitors of human 12S-lipoxygenase ALOX12 | P18054 | purified 12hLO, xylenol orange hydroperoxide absorbance | Potency, µM (titrated, usually from 108 µM), without a hit: top-dose activity change, negative = inhibition, hits mostly inhibitors | 1.1% of 580,000 active | AID 1671190; further: on the % scale 0 is the no-effect control and ±100 the full control effect
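Purified human 12hLO at 150 nM in 25 mM Hepes, 0.01% Triton X-100, pH 7.0, preincubated 15 min at room temperature with compound. Reaction started with 40 uM arachidonic acid, 30 min at room temperature. Hydroperoxide measured by Fe-xylenol orange, 573/405 nm absorbance ratio.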
JMJD2A Tudor = inhibitors of human JMJD2A Tudor domain; O75164; AlphaScreen JMJD2A-Tudor / H3K4me3 peptide binding; Potency, µM (series often up to 114 µM), inactives show top-dose activity change, negative = inhibition, hits mostly inhibitors; 4.4% of 390,000 active; AID 504339; further: on the % scale 0 is the no-effect control and ±100 the full control effect; nearly all actives have a fitted effect of over 50% in size
PLK1 PBD inh = inhibitors of human PLK1 polo-box domain binding. P53350. Plk1 PBD binding of FITC phosphopeptide, fluorescence polarization. Potency, µM, without a hit: max response, negative = inhibition, hits mostly inhibitors. 2.8% of 360,000 active. AID 720504; further: series mostly up to about 57 µM; on the % scale 0 is the no-effect control and ±100 the full control effect; nearly all actives have a fitted effect of over 65% in size
Target sequence (P53350 whole entry, looked up, the tested form may be a part): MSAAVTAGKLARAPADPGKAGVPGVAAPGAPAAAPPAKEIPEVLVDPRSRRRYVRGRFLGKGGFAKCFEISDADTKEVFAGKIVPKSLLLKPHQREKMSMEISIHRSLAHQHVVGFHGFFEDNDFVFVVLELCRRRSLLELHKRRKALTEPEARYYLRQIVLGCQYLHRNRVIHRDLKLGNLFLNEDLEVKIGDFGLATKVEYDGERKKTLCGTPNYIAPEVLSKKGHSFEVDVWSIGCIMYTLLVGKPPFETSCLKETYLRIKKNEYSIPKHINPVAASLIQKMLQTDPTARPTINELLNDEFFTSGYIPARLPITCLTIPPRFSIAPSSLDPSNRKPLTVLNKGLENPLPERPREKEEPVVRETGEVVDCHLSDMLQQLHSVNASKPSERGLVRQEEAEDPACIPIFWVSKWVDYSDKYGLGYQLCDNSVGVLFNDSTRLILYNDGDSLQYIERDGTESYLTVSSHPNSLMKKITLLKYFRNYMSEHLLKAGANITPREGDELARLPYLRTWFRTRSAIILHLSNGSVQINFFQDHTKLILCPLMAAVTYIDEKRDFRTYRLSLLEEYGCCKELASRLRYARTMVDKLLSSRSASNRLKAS
Active calls of the source: *; ? = inconclusive; . = no result given; [ ] = another dose, or the depositor's remark. Compounds with a hit are over-represented: about 9% of the library has one in this group of screens. The call rests on the fitted dose curve; in most records, active means well fitted curve in the direction sought with a large enough effect; inconclusive means small, poorly fitted or top-dose-only effect, or another doubt; inactive means no such curve, though single readings can be large; an effect the other way counts as inactive or inconclusive. Potency means the concentration at half of the fitted maximal effect.

SMILES	BAZ2B block	HP1b binding inh	G9a inh	ALOX12 inh	JMJD2A Tudor	PLK1 PBD inh
CC(C)c1c(Cl)c(O)c(-c2ccccc2)c(=O)n1-c1ccc(F)cc1	-11%	-15%	45µM*	?	20µM*	1%
COc1ccc(/C=C2/CCc3ccccc3C2=O)cc1OC	?	20%	-1%[59 µM]	-19%	-12%	-1%
CCOc1ccc(C(C)NC(=O)c2cccnc2OCC)cc1OCC (configuration not stated)	-4%	38%	2%	-24%	-8%	-8%
COc1ccc(NCc2nnc(SCC(=O)Nc3ccc(OC)cc3)n2C)cc1	?	15%	-7%	-4%	-15%	-3%
O=C(Nc1ccccc1-c1nc2ccccc2s1)c1ccc(F)cc1	50µM*	39%	5%[59 µM]	-17%	8%	.
COC(=O)c1cc(NC(=O)CN2CCc3cc4c(cc3C2)OCCCO4)cc(C(=O)OC)c1	-33%	15%	13%	13%	-19%	-2%
CC(C)OCCCNC(=O)c1ccc(-n2c(-c3ccccc3)cc3c2CCCC3)cc1	-17%	31%	-10%[59 µM]	?	-11%	.
CCC(=O)N1CCC2(CC1)CC(N(Cc1ccccc1)C1CC1)CCO2 (configuration not stated)	.	.	.	19%	.	.
C=CCOc1cccc(NC(=O)C(C)Oc2ccccc2)c1 (configuration not stated)	.	.	.	6%	.	.
CCN1C(c2ccccc2)=C(c2ccccc2)S/C1=C/C=C1\SC(=S)N(C)C1=O	2.5µM*	11µM*	5.6µM*	?	8.9µM*	-13%
O=C(O)CCN1/C(=C/C=Nc2ccccc2)Oc2ccccc21	.	28%	?	0%	56µM*	4%
COc1ccc2cc(C(=O)N3CCN(c4ccccc4OC)CC3)[nH]c2c1	-29%	22%	?	16µM*	-26%	-24%
CCNC(=O)NC[C@H]1O[C@H](Cc2cc(COC)on2)CC[C@@H]1O	.	.	.	-23%[176 µM]	.	.
COC(=O)c1ccccc1N=C(SC)N(C)C	-2%	3%	16µM*	3%	-19%	30µM*
COc1ccc(CCNC(=O)c2c(Nc3ccccc3C)sc(C(=O)c3ccccc3)c2N)cc1OC	?	0%	8.9µM*	-1%	?	.
CN(C)c1ccc(CNC(=O)C2(C)Cc3c(-c4ccc(N(C)C)cc4)ccnc3O2)cc1 (configuration not stated)	.	.	.	?	.	-3%
CCOc1ccc(C2C(C(=O)c3ccco3)=C(O)C(=O)N2Cc2cccnc2)cc1OC (configuration not stated)	?	10%	?	-12%	-23%	3%
Cn1c(N)c(C(=O)COC(=O)Cc2ccsc2)c(=O)n(C)c1=O	32%	23%	45µM*	246%[57.4 µM]	-8%	-3%
Cc1ccsc1C(=O)Nc1nnc(-c2ccco2)o1	79µM*	51%	-11%[59 µM]	0%	-27%	-10%
CCOC(=O)c1c(NC(=O)CCC(=O)N(CC)CC)sc2c1CC(C)(C)OC2	-2%	68%	-32%	0%	-8%[11.4 µM]	-19%
O=C(CCCc1nc2ccccc2s1)Nc1ccccc1	-14%	57%	20%[59 µM]	-12%	-6%	5%
CC(C)C1CN(C(=O)c2ncoc2C2CC2)CCCN1Cc1ccc(F)cc1 (configuration not stated)	.	.	.	72%	.	.
COc1ccc(C2CC(=O)OC3=C2C(=O)CC(C)(C)C3)c(OC)c1 (configuration not stated)	-6%	32%	11%	-7%	-5%	-10%
CCOC(=O)c1cnc(NCc2ccccc2)nc1C	8%	20%	6%[59 µM]	0%	22%	2%
O=C(Nc1cccc(OC(F)(F)F)c1)c1cc(-c2ccc[nH]2)n[nH]1	.	.	.	14µM*	.	.
S=c1[nH]nc(-c2ccc(Cl)cc2Cl)n1-c1ccc2c(c1)OCCO2	-29%	?	2.5µM*	?	79µM*	27µM*
O=C(CCN1CCCCC1)Nc1ccccc1	-3%	37%	6%	-19%	-5%	-14%
O=C(CC(NS(=O)(=O)c1ccc(Cl)cc1)c1ccco1)NCc1ccco1 (configuration not stated)	?	?	-1%	112%	21%[11.4 µM]	30µM*
Clc1nc2ccccc2cc1-c1nnn(-c2ccccc2)n1	2%	48%	29%[12.7 µM]	12%	-1%	-11%
